PubChem BioAssay AID1159580 (chemical genetic matrix, 2015)
Among all 5,500 compounds or so, about 2,000 (36%) were called active. Not shown: some 18% with an inconclusive outcome. The list shows a part of the results. Values without a mark were called inactive. No stated cut-off is given here; in the data, active means normalized growth mostly below about 0.91 (no sharp cut-off); inconclusive means no clear call, values can overlap the other calls; inactive means mostly above about 0.92.

Experiment: chemical genetic growth profiling, strain panel (AID 1159580);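 further: tested at 20 µM; growth read once vehicle control cultures reached saturation at 30 °C; 1 = growth at the plate median or of vehicle wells; lower values mean less growth of the strain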
Details: growth OD
[1] = S. cerevisiae deletion strains, locus YAL013W, strain DEP1, hits give low values
[2] = S. cerevisiae deletion strains, locus YBR229C, strain ROT2, hits give low values
[3] = S. cerevisiae deletion strains, locus YDL101C, strain DUN1, hits give low values
[4] = S. cerevisiae deletion strains, locus YDL134C, strain PPH21, hits give low values
[5] = S. cerevisiae deletion strains, locus YDR150W, strain NUM1, hits give low values
[6] = S. cerevisiae deletion strains, locus YEL061C, strain CIN8, hits give low values
[7] = S. cerevisiae deletion strains, locus YGR078C, strain PAC10, hits give low values
[8] = S. cerevisiae deletion strains, locus YHR030C, strain SLT2, hits give low values
[9] = S. cerevisiae deletion strains, locus YHR087W, strain rtc3, hits give low values
[10] = S. cerevisiae deletion strains, locus YJR043C, strain POL32, hits give low values
[11] = S. cerevisiae deletion strains, locus YJR075W, strain HOC1, hits give low values
[12] = S. cerevisiae deletion strains, locus YKL190W, strain CNB1, hits give low values
[13] = S. cerevisiae deletion strains, locus YLR039C, strain RIC1, hits give low values
[14] = S. cerevisiae deletion strains, locus YLR058C, strain SHM2 (second series), hits give low values
[15] = S. cerevisiae deletion strains, locus YLR085C, strain ARP6, hits give low values
[16] = S. cerevisiae deletion strains, locus YLR262C, strain YPT6, hits give low values
[17] = S. cerevisiae deletion strains, locus YML094W, strain GIM5, hits give low values
[18] = S. cerevisiae deletion strains, locus YMR219W, strain ESC1, hits give low values
[19] = S. cerevisiae deletion strains, locus YMR263W, strain SAP30, hits give low values
[20] = S. cerevisiae deletion strains, locus YMR307W, strain GAS1, hits give low values
[21] = S. cerevisiae deletion strains, locus YNL153C, strain GIM3, hits give low values
[22] = S. cerevisiae deletion strains, locus YNL298W, strain CLA4 (second series), hits give low values
[23] = S. cerevisiae deletion strains, locus YNL322C, strain KRE1, hits give low values
[24] = S. cerevisiae deletion strains, locus YNR030W, strain Alg12, hits give low values
[25] = S. cerevisiae deletion strains, locus YPL055C, strain LGE1, hits give low values
[26] = S. cerevisiae deletion strains, locus YPL241C, strain CIN2, hits give low values
[27] = S. cerevisiae deletion strains, locus YPR135W, strain CTF4, hits give low values

## CC(=O)C1C(=O)CC(c2ccc(Cl)cc2)CC1=O (stereo not drawn)
[1]
  normalized growth: 0.342 (active)
[2]
  normalized growth: 0.454 (active)
[3]
  normalized growth: 0.425 (active)
[4]
  normalized growth: 0.854 (active)
[5]
  normalized growth: 0.489 (active)
[6]
  normalized growth: 0.867 (active)
[7]
  normalized growth: 0.463 (active)
[8]
  normalized growth: 0.199 (active)
[9]
  normalized growth: 0.541 (active)
[10]
  normalized growth: 0.585 (active)
[11]
  normalized growth: 0.444 (active)
[12]
  normalized growth: 0.848 (active)
[13]
  normalized growth: 0.218 (active)
[14]
  normalized growth: 0.761 (active)
[15]
  normalized growth: 0.529 (active)
[16]
  normalized growth: 0.219 (active)
[17]
  normalized growth: 0.901
[18]
  normalized growth: 0.562 (active)
[19]
  normalized growth: 0.268 (active)
[20]
  normalized growth: 0.218 (active)
[21]
  normalized growth: 0.512 (active)
[22]
  normalized growth: 0.849
[23]
  normalized growth: 0.796 (active)
[24]
  normalized growth: 0.855 (active)
S. cerevisiae deletion strains, locus YOL006C, strain TOP1, hits give low values
  normalized growth: 0.774
[25]
  normalized growth: 0.211 (active)
[26]
  normalized growth: 0.845 (active)
[27]
  normalized growth: 0.718

## O=C1C=C(Cl)CC(c2ccc(C(F)(F)F)cc2)C1 (stereo not drawn)
[1]
  normalized growth: 1
[2]
  normalized growth: 0.988
S. cerevisiae deletion strains, locus YCL061C, strain MRC1, hits give low values
  normalized growth: 1.01
[3]
  normalized growth: 0.995
[4]
  normalized growth: 1.03
[5]
  normalized growth: 1.1
[6]
  normalized growth: 1.03
[7]
  normalized growth: 1.01
[8]
  normalized growth: 0.987
[9]
  normalized growth: 0.975
[10]
  normalized growth: 1.01
[11]
  normalized growth: 1.02
[12]
  normalized growth: 0.983
[13]
  normalized growth: 0.936
[14]
  normalized growth: 0.986
[15]
  normalized growth: 1.06
[16]
  normalized growth: 0.94
[17]
  normalized growth: 1.04
[18]
  normalized growth: 1.01
[19]
  normalized growth: 0.989
[20]
  normalized growth: 1.01
S. cerevisiae deletion strains, locus YNL128W, strain TEP1, hits give low values
  normalized growth: 0.987
[21]
  normalized growth: 0.992
[22]
  normalized growth: 0.985
[23]
  normalized growth: 0.991
[24]
  normalized growth: 1.02
[25]
  normalized growth: 1.14
[26]
  normalized growth: 1.02
[27]
  normalized growth: 1.03
S. cerevisiae strains, strain wild type, hits give low values
  normalized growth: 0.971
